Source: PubChem (National Center for Advancing Translational Sciences (NCATS))
Only a selection was taken, and hits are over-represented in it overall.
Menin-MLL TR inh – qHTS Assay for Inhibitors Targeting the Menin-MLL Interaction in MLL Related Leukemias: Competition With Texas Red Labeled MLL-derived Mutant Peptide | O00255 | Menin + Texas Red MLL mutant peptide, fluorescence polarization | Potency, µM (highest dose often 61.6 µM), inactives show at the highest dose FP activity change, negative = inhibition, usual class: inhibitors | 270,000 compounds, 0.23% hits | AID 1768, 2009; active = well fitted inhibition curve with a large enough effect in the polarisation, with a control signal flat, not every such curve was filed as active; inconclusive = small, poorly fitted or top-dose-only effect, or effect the other way, or a change in a side signal; inactive = no such curve, though single readings can be large or run the other way; the % refers to the polarisation; also: potency is read from the fitted curve at half-maximal effect; % of control where 0% means no effect
Menin MLL FP FL – qHTS Assay for Inhibitors Targeting the Menin-MLL Interaction in MLL Related Leukemias: Competition With Fluorescein Labeled MLL-derived Peptide | Fluorescence polarization, fluorescein-MLL peptide displacement from menin | FP activity change, % at 61.4 µM | 290,000 tested, under 10 active; active = well fitted curve in the direction sought with a large enough effect in the polarisation, not every such curve was filed as active; inconclusive = small, poorly fitted or top-dose-only effect, or effect the other way, or a change in a side signal; inactive = no such curve, though single readings can be large or run the other way; the % refers to the polarisation; also: % of control where 0% means no effect
Integrin act MD – qHTS for Activators of Integrin-Mediated Alleviation for Muscular Dystrophy; Potency, µM (series often up to 38.3 µM), for inactives: at the top dose activation, most hits filed as activators; 350,000 compounds, 0.064% hits; alpha7betagal myoblasts, beta-gal FDG fluorescence, 48 h;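 also: potency is read from the fitted curve at half-maximal effect; 100% = response of the positive control SU9516; nearly all actives have a fitted effect of over 60% in size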
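Alpha7betagal+/- myoblasts (passage 13) were plated 16-24 hr, then exposed to compounds (1:260 dilution of DMSO stock) for 48 hours at 37C. After MPER lysis, β-galactosidase reporter activity was read as FDG fluorescence (ex 480/em 540) after 30 minutes.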
GLA inh pH 4.5 – qHTS Assay for Inhibitors of Human alpha-Galactosidase at pH 4.5 | Alpha-galactosidase A (Homo sapiens), P06280 | purified enzyme, 4-MU-alpha-Gal fluorescence, pH 4.5 | activity change, negative = inhibition, % at 105 µM | 230,000 tested, under 10 active | AID 1467, 2008;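 also: 0% = full activity with enzyme and -100% = basal without enzyme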
Target sequence (P06280 whole entry, looked up): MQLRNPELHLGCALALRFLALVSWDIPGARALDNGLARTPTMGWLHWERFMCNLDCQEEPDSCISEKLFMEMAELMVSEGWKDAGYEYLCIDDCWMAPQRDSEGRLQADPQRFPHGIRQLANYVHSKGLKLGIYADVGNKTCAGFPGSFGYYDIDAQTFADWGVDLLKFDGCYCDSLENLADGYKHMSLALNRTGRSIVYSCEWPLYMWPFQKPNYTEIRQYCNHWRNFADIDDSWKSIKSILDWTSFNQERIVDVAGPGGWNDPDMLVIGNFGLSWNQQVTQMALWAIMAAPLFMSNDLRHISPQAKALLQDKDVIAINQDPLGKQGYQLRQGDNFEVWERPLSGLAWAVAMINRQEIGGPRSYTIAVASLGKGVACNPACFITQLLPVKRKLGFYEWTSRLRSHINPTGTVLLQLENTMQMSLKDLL
GLA spleen mod – qHTS Assay for Inhibitors and Activators of Human alpha-Galactosidase From Spleen Homogenate; AID 2107, 2009; Alpha-galactosidase A (Homo sapiens), P06280; Potency, µM (doses to about 80 µM), for the others: at the highest dose activity change, negative = inhibition, actives largely listed as inhibitors; 240,000 compounds, 0.008% hits; human spleen homogenate, 4MU-alpha-Gal fluorescence, 40 min;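 also: potency is read from the fitted curve at half-maximal effect; 0% = enzyme with vehicle and -100% = no enzyme basal signal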
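Human spleen homogenate (1 ug) as enzyme source, 4-methylumbelliferyl-alpha-D-galactopyranoside 1 mM final, citrate/phosphate pH 5.0 with 0.01% Tween-20. Compounds 40 min at 37C, NaOH/glycine stop; fluorescence Ex 365/Em 440, Hill-fit AC50.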
MLL CXXC-DNA inh – qHTS Fluorescence Polarization Assay for Inhibitors of MLL CXXC domain - DNA interaction. Potency, µM (highest dose often 115 µM), inactives show top-dose activity change, negative = inhibition, most hits filed as inhibitors. AID 2662, 2010. 290,000 compounds, 0.037% hits. MLL-CXXC / FITC-HOXA9 DNA fluorescence polarization. Histone-lysine N-methyltransferase 2A (Homo sapiens), Q03164; active = well fitted inhibition curve with a large enough effect in the polarisation, with a control signal flat, not every such curve was filed as active; inconclusive = small, poorly fitted or top-dose-only effect, or effect the other way, or a change in a side signal; inactive = no such curve, though single readings can be large or run the other way; the % refers to the polarisation; also: potency is read from the fitted curve at half-maximal effect
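Fluorescence polarization: 7 uM MLL-CXXC (stock) preincubated 5 min with compounds, then 50 nM fluorescein-HOX-A9 DNA (stock) added; 30 min ambient. Buffer 50 mM Tris-HCl pH 7.5, 50 mM NaCl, 1 mM DTT, 0.05% BSA.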
MLL CXXC Fl – qHTS Fluorescence Polarization (FP) Assay for Inhibitors of MLL CXXC domain - DNA interaction: Fluorescein FP; shares compounds with MLL CXXC-DNA inh; MLL CXXC-DNA binding, fluorescein FP; Potency, µM (series often up to 345 µM), inactives show at the highest dose activity change, negative = inhibition, most hits filed as inhibitors; 200 compounds, 70% hits; also: potency is read from the fitted curve at half-maximal effect; nearly all actives have a fitted effect of over 80% in size
MLL CXXC FP-TR – qHTS Fluorescence Polarization (FP) Assay for Inhibitors of MLL CXXC domain - DNA interaction: Texas Red FP; MLL CXXC-DNA binding, Texas Red fluorescence polarization; AID 624161, 2012; shares compounds with MLL CXXC-DNA inh; Potency, µM (series often up to 345 µM), for inactives: at the top dose activity change, negative = inhibition, most hits filed as inhibitors; 200 compounds, 40% hits; also: potency is read from the fitted curve at half-maximal effect; % is scaled to controls: 0 for no effect and ±100 for the full control effect; nearly all actives have a fitted effect of over 75% in size
MLL CXXC HTRF – qHTS Fluorescence Polarization (FP) Assay for Inhibitors of MLL CXXC domain - DNA interaction: HTRF Assay. shares compounds with MLL CXXC-DNA inh. MLL CXXC-DNA binding, HTRF, biochemical. Potency, µM (top dose mostly 172 µM), for inactives: top-dose activity change, negative = inhibition, actives largely listed as inhibitors. 210 compounds, 30% hits; also: % is scaled to controls: 0 for no effect and ±100 for the full control effect; nearly all actives have a fitted effect of over 80% in size
* hit, by the source's call; [ ] = dose if it differs, or a comment. Unless noted, calls follow the shape of the dose curve; as a rule, active = well fitted curve in the direction sought with a large enough effect; inconclusive = small, poorly fitted or top-dose-only effect, or another doubt; inactive = no such curve, though single readings can be large; an effect the other way counts as inactive or inconclusive.

`CCN(CC)S(=O)(=O)c1ccc(C(=O)NNC2=NS(=O)(=O)c3ccccc32)cc1` gave Menin-MLL TR inh 7%, Menin MLL FP FL 10, Integrin act MD 14% and MLL CXXC-DNA inh 1%.
Cc1ccc(/C=C2/C(=O)c3ccc(C(=O)O)cc3C2=O)o1 was read as Menin-MLL TR inh inconclusive, Menin MLL FP FL inconclusive, Integrin act MD inconclusive, GLA inh pH 4.5 6, GLA spleen mod -7%, MLL CXXC-DNA inh 40µM*, MLL CXXC Fl inconclusive, MLL CXXC FP-TR inconclusive and MLL CXXC HTRF 39µM*.
For Cc1ccc(P(C)(=O)c2ccc(C)cc2)cc1 the results were Menin-MLL TR inh 1%, Menin MLL FP FL 4, Integrin act MD -9%, GLA inh pH 4.5 5, GLA spleen mod 8% and MLL CXXC-DNA inh -1%.
Screening Cc1ccc(-c2cc(C(=O)Nc3ccncc3)c3ccccc3n2)cc1 returned Integrin act MD -2%.
For O=C(O)c1cccc(N2C(=O)c3cccc4cccc(c34)C2=O)c1 the results were Menin-MLL TR inh 18%, Menin MLL FP FL -2, Integrin act MD 21% and MLL CXXC-DNA inh -8%.
For N.N.O=C(O)C1(C(=O)O)CCC1.[Pt] the results were Menin-MLL TR inh 6%, Menin MLL FP FL inconclusive, GLA inh pH 4.5 -10, GLA spleen mod 14%, MLL CXXC-DNA inh inconclusive, MLL CXXC Fl 8%, MLL CXXC FP-TR inconclusive and MLL CXXC HTRF 49µM*.
`Cc1cc(C)cc(N=Cc2c(O)c3ccccc3oc2=O)c1` gave Menin-MLL TR inh 2%, Menin MLL FP FL -3, Integrin act MD 2%, GLA inh pH 4.5 2[21.1 µM], GLA spleen mod -3% and MLL CXXC-DNA inh 5%.
Screening COc1cc(/C=C2\C(=O)NN(c3ccccc3)C2=O)cc([N+](=O)[O-])c1O returned Menin-MLL TR inh inconclusive, Menin MLL FP FL 7, Integrin act MD 7%, GLA inh pH 4.5 -7, GLA spleen mod 2%, MLL CXXC-DNA inh 25µM*, MLL CXXC Fl 45µM*, MLL CXXC FP-TR 113µM* and MLL CXXC HTRF 26%.
For Cc1ccc(N(C(=O)c2snc(C(N)=O)c2N)C(CC(C)C)C(=O)NC2CCCC2)cc1 (stereo unspecified) the results were Menin-MLL TR inh 0%, Menin MLL FP FL -3, Integrin act MD 18% and MLL CXXC-DNA inh -2%.
For C[C@@H]1C=CCC(=O)OC[C@H](C)C(=O)OC[C@H]2O[C@H]1C=C[C@@H]2O the results were Menin-MLL TR inh 9%[11.7 µM], Menin MLL FP FL 2[11.7 µM] and GLA spleen mod -5%[17.5 µM].
CC(NNC(=O)c1ccccc1)c1ccccc1 (stereo unspecified) was read as Menin-MLL TR inh -6%, Menin MLL FP FL 6 and MLL CXXC-DNA inh 1%.
For Fc1ccccc1COc1ccc(Br)cc1CNCc1cccnc1 the results were Menin-MLL TR inh inconclusive, Menin MLL FP FL -5, Integrin act MD -23%, GLA inh pH 4.5 4, GLA spleen mod -7%, MLL CXXC-DNA inh inconclusive, MLL CXXC Fl inconclusive, MLL CXXC FP-TR inconclusive and MLL CXXC HTRF -10%.
Cn1nc(-c2ccc(Cl)cc2)nc2c(=O)n(C)c(=O)nc1-2 was read as Menin-MLL TR inh inconclusive, Menin MLL FP FL inconclusive, GLA spleen mod -8%, MLL CXXC-DNA inh 32µM*, MLL CXXC Fl 142µM*, MLL CXXC FP-TR inconclusive and MLL CXXC HTRF 48%.
Screening COc1ccccc1/C=C1/C(=O)ON=C1C returned Menin-MLL TR inh -3%, Menin MLL FP FL -7, Integrin act MD inconclusive, MLL CXXC-DNA inh inconclusive, MLL CXXC Fl 100µM*, MLL CXXC FP-TR 126µM* and MLL CXXC HTRF -14%.
For COc1ccc2cc(Br)ccc2c1CC(=O)NCC1CCCO1 (stereo unspecified) the results were Menin-MLL TR inh 3%, Menin MLL FP FL 1, Integrin act MD inconclusive, GLA inh pH 4.5 -21, GLA spleen mod 3%, MLL CXXC-DNA inh 32µM*, MLL CXXC Fl -1%, MLL CXXC FP-TR 30% and MLL CXXC HTRF 29%.
For OC(Cn1cncn1)(c1ccc(F)cc1)c1ccc(Cl)cc1 (stereo unspecified) the results were Menin-MLL TR inh -6%, Menin MLL FP FL 1, Integrin act MD -21%, MLL CXXC-DNA inh 89µM*, MLL CXXC Fl inconclusive, MLL CXXC FP-TR -19% and MLL CXXC HTRF -1%.
`CC#CCN1c2ccccc2[C@]23C[C@@H](C(=O)OC)N(S(=O)(=O)c4ccc(C(F)(F)F)cc4)C2=NC(C(=O)OC)=C(C(=O)OC)[C@H]13` gave Menin-MLL TR inh -9%[11.7 µM], Menin MLL FP FL 0[11.7 µM], GLA inh pH 4.5 4 and GLA spleen mod 13%[17.5 µM].
